Source: PubChem BioAssay (several laboratories)
SUMO HTRF inh: inhibitors of human SUMOylation (UBC9). P63279. AID 2006. HTRF SUMOylation assay, SAE1/SAE2 + UBC9, in vitro. inhibition, % at 35 µM. 0.36% of 290,000 active; in the data active = inhibition above about 50%, passing the limit was not always enough
Target sequence (P63279 whole entry, looked up): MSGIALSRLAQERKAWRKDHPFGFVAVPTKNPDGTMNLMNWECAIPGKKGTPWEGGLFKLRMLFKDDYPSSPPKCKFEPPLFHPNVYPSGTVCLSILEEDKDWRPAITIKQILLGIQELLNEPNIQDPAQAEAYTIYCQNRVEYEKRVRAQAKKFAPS
S1P4 antag: blocks the human S1P4 receptor; inhibition, % at 4.98 µM; 0.26% of 220,000 active; S1P4-expressing cells, antagonist mode, reporter read-out; O95977; AID 1510; in the data active = inhibition above about 29%;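 also: 0% = wells stimulated with agonist and 100% = vehicle wells without agonist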
Target sequence (O95977 whole entry, looked up): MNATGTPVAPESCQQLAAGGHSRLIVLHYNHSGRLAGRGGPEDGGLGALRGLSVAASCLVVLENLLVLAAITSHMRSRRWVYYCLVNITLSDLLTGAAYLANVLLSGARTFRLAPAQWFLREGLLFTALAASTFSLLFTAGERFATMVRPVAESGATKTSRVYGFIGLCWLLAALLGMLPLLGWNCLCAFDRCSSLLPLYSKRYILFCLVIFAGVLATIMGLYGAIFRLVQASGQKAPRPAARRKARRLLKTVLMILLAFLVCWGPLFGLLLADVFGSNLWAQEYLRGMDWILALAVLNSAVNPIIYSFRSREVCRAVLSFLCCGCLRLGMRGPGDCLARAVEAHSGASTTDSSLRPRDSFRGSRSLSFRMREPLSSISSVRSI
S1P3 antag: S1P3 (human) receptor antagonism. 0.27% of 170,000 active. CHO S1P3 NFAT-BLA reporter, FRET fluorescence, antagonist mode. inhibition, % at 4.98 µM. AID 485;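 active = inhibition above the plate cutoff, the mean inhibition of test wells on that plate plus 3 SD, cut at about 28% in these data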;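 also: cells challenged with S1P at its EC80 of 0.8 µM; blue over green emission ratio from cleaved BLA substrate after 4 h stimulation; 0% = S1P-stimulated wells and 100% = unstimulated DMSO-only wells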
Redox H2O2 prof: compounds producing H2O2 with reducing agent – biochemical, NIH compound library profiling, artefact control for MLSCN library redox annotation, primary screen | DTT-dependent redox cycling H2O2, phenol red/HRP absorbance; 100% = 100 µM peroxide control, 0% = buffer | activation, % at 10 µM | 0.03% of 200,000 active | AID 878;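 active = activation of at least 50% relative to the plate's high and low controls in the primary single-dose screen; inactive = activation below 50%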;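 also: compound incubated with DTT at 0.8 mM final as the reducing agent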
p97 ATPase inh: human p97 ATPase inhibition | P55072 | recombinant p97 ATPase, Kinase-Glo ATP luminescence, 3 h | inhibition, % at 8 µM | 0.42% of 220,000 active; in the data active = inhibition above about 15%;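 also: 0% = DMSO vehicle and 100% = wells lacking enzyme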
S1P4 agonist: human S1P4 receptor agonism; activation, % at 4.98 µM; S1P4-expressing cell line, agonist reporter assay; 0.35% of 220,000 active; O95977; in the data active = activation above about 11%;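 also: 0% = DMSO vehicle and 100% = reference agonist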
* marks the source's active call; other numbers are inactive results; ! = repeats disagree. An excerpt weighted towards active compounds, which were near 1.1% of everything screened.

What do the screens show for `c1ccc2c(c1)N1CCN=C1N2CCN1CCCCC1`?
SUMO HTRF inh: 4; S1P4 antag: -20; S1P3 antag: -13; Redox H2O2 prof: 0; p97 ATPase inh: 0; S1P4 agonist: -1

How did Cc1ccc(C(=O)Nc2cccc(C(=O)NCc3ccco3)c2)cc1 do in these assays?
SUMO HTRF inh: 15; S1P4 antag: 8; S1P3 antag: 67*; Redox H2O2 prof: -1; p97 ATPase inh: -4; S1P4 agonist: 1

Results for O=C(Nc1ccc(S(=O)(=O)Nc2ncccn2)cc1)c1ccc(Br)s1 ?
SUMO HTRF inh: 31; S1P4 antag: -24; Redox H2O2 prof: -1; p97 ATPase inh: 11; S1P4 agonist: -1

What do the screens show for `Nc1nc(-c2cc(O)ccc2[N+](=O)[O-])cc(-c2ccccc2)c1[N+](=O)[O-]`?
SUMO HTRF inh: 98*

What do the screens show for `O=C1N(c2ccc(Cl)c(Cl)c2)CN(Cc2ccccc2)CN1n1cnnc1`?
SUMO HTRF inh: 61*; S1P4 antag: -6; S1P3 antag: -40; Redox H2O2 prof: 0; p97 ATPase inh: 0; S1P4 agonist: 1

How did COc1cc2nc(/C=C/c3ccc(N(C)C)cc3)sc2cc1SC do in these assays?
SUMO HTRF inh: 28; S1P4 antag: 23; S1P3 antag: 55*; Redox H2O2 prof: 2; p97 ATPase inh: 4; S1P4 agonist: 3

How did O=C(O)CSc1cc(NS(=O)(=O)c2ccc(Br)cc2)c2ccccc2c1O do in these assays?
SUMO HTRF inh: 76*

What do the screens show for `O=c1c2ccccc2oc2nc3ccn(Cc4ccncc4)c(=O)c3cc12`?
SUMO HTRF inh: 68*; S1P4 antag: -23; Redox H2O2 prof: -4; p97 ATPase inh: 0; S1P4 agonist: 0

How did NC(=S)n1[nH]c(-c2ccc([N+](=O)[O-])cc2)c(N=Nc2ccc(Cl)cc2)c1=O do in these assays?
SUMO HTRF inh: 64*; S1P4 antag: -4; S1P3 antag: -16; Redox H2O2 prof: -1; p97 ATPase inh: -1; S1P4 agonist: 3

How did O=C(N/N=C/c1cn(Cc2ccccc2)c2ccccc12)c1cccnc1 do in these assays?
SUMO HTRF inh: 20; S1P4 antag: -17; S1P3 antag: 28*; Redox H2O2 prof: 0; p97 ATPase inh: -1; S1P4 agonist: -2

Results for O=C(O)C1CSC(c2ccc3c(c2)OCO3)N1 (configuration not stated) ?
SUMO HTRF inh: -11; S1P4 antag: -12; S1P3 antag: 1; p97 ATPase inh: 5; S1P4 agonist: 1

Results for Cc1ccc(NC(=O)CSc2nnc(CNC(=O)c3cccs3)o2)cc1 ?
SUMO HTRF inh: -27; S1P4 antag: -4; S1P3 antag: -10; Redox H2O2 prof: 0; p97 ATPase inh: 5; S1P4 agonist: 0

Results for O=C(NCc1ccccc1)Nc1cccn(Cc2ccccc2)c1=O ?
SUMO HTRF inh: 51; S1P4 antag: -7; S1P3 antag: -11; Redox H2O2 prof: 0; p97 ATPase inh: -8; S1P4 agonist: -1

How did N#C/C(=C/c1ccc(F)cc1)c1nnc(NC(=O)c2ccccc2)s1 do in these assays?
SUMO HTRF inh: 35; S1P4 antag: -9; S1P3 antag: -17; p97 ATPase inh: 2; S1P4 agonist: 1

What do the screens show for `CCn1ccc(C(=O)Nc2ccccc2SC)n1`?
SUMO HTRF inh: 6; S1P4 antag: -8; S1P3 antag: 12; Redox H2O2 prof: 0; p97 ATPase inh: 0; S1P4 agonist: 0

What do the screens show for `O=C(Cc1csc(N2CCOCC2)n1)N/N=C/c1ccc(O)c(O)c1O`?
SUMO HTRF inh: 93*; S1P4 antag: -3; S1P3 antag: -14; Redox H2O2 prof: 0; p97 ATPase inh: 7; S1P4 agonist: -1

Results for Cc1c2cc(O)c(=O)cc-2oc2cc(O)c(O)cc12 ?
SUMO HTRF inh: 92*!; S1P4 antag: 2; S1P3 antag: 7; Redox H2O2 prof: 0; p97 ATPase inh: 29*; S1P4 agonist: 0

Results for COc1ccc(S(=O)(=O)/N=C2\C=C(Nc3ccc(O)cc3)C(=O)c3ccccc32)cc1 ?
SUMO HTRF inh: 25

What do the screens show for `CC(=O)Nc1ccc(S(=O)(=O)Oc2ccc(C(=S)N3CCC(O)CC3)cc2)cc1`?
SUMO HTRF inh: 10; S1P4 antag: -15; S1P3 antag: -12; Redox H2O2 prof: 0; p97 ATPase inh: 4; S1P4 agonist: 2

How did S=c1[nH]nc(-c2ccncc2)n1/N=C/C=C/c1ccco1 do in these assays?
SUMO HTRF inh: 91*; S1P4 antag: -16; S1P3 antag: -8; Redox H2O2 prof: -1; p97 ATPase inh: 12; S1P4 agonist: -2

How did CCN(CC)c1ccc2cc(-c3nnc(-c4ccccc4)o3)c(=O)oc2c1 do in these assays?
SUMO HTRF inh: 27; S1P4 antag: 6; Redox H2O2 prof: 0; p97 ATPase inh: 3; S1P4 agonist: 1

How did COCCNC(=O)/C(C#N)=C/c1c(N2CCCCCC2)nc2ccccn2c1=O do in these assays?
SUMO HTRF inh: 30

How did COc1ccccc1NC(=O)Nc1ccnn1Cc1cccs1 do in these assays?
SUMO HTRF inh: 78*; S1P4 antag: -1; S1P3 antag: -30; Redox H2O2 prof: 2; p97 ATPase inh: 2; S1P4 agonist: -1

How did O=[N+]([O-])c1ccc(N2CCOCC2)cc1N1CCCCC1 do in these assays?
SUMO HTRF inh: -5; S1P4 antag: -8; S1P3 antag: 1; Redox H2O2 prof: -1; p97 ATPase inh: -3; S1P4 agonist: 0

Results for CCc1ccc(OCC(=O)N/N=C2\CC(=O)c3ccccc32)cc1 ?
SUMO HTRF inh: 87*; S1P4 antag: 0; Redox H2O2 prof: 6; p97 ATPase inh: 7; S1P4 agonist: -3

What do the screens show for `COc1ccc(NC(=O)/C(Cl)=C(/Cl)S(=O)Cc2ccccc2Cl)cn1` (configuration not stated)?
SUMO HTRF inh: 10; S1P4 antag: 102*; S1P3 antag: 47*; Redox H2O2 prof: 0; p97 ATPase inh: 15*; S1P4 agonist: -6

Results for COC(=O)c1c(NC(=O)C(C)C)sc2c1C(C(=O)OC)CC2 (configuration not stated) ?
SUMO HTRF inh: -2; S1P4 antag: -4; Redox H2O2 prof: 1; p97 ATPase inh: 0; S1P4 agonist: -2

Results for COc1ccc(Cl)cc1C(=O)Nc1cccc(-c2ccc3nncn3n2)c1 ?
SUMO HTRF inh: 51*; S1P4 antag: 7; S1P3 antag: -3; Redox H2O2 prof: 0; p97 ATPase inh: 5; S1P4 agonist: 0

How did CC(C)(C)c1ccc(OC(=O)Cn2c(C(F)(F)F)nc3ccccc32)cc1 do in these assays?
SUMO HTRF inh: -44; S1P4 antag: -12; Redox H2O2 prof: -5; p97 ATPase inh: -3; S1P4 agonist: -4

What do the screens show for `O=C(CCn1cccc1)Nc1cc(F)ccc1F`?
SUMO HTRF inh: 4; S1P4 antag: -1; S1P3 antag: -19; Redox H2O2 prof: 0; p97 ATPase inh: 3; S1P4 agonist: 2
